We go through 34 compounds from ChEMBL document CHEMBL4513149, “CO-ADD screening of MMV (CH) - MMV compounds” (2021).

One assay concerns Klebsiella pneumoniae. The note with it: Concentration 20 uM; ASSAY_TEST Inhibition of Bacterial Growth; detection method Absorption (OD600); MEDIA CAMHB; plate type 384well; NBS; CORNING #3640; time 18 hr.
Another assay relates to Candida albicans. The note with it: 20 µM.
The subject of another assay is Cryptococcus neoformans. The note with it: Concentration 20 uM; ASSAY_TEST Inhibition of Fungal Growth; detection method Resazurin; Absorption (OD600-OD570); plate type 384well; NBS; CORNING #3640. In general terms: Resazurin is reduced to fluorescent resorufin, in cell work by metabolically active cells.

Measured potencies and affinities stand elsewhere.

Consider `O=C(NC1=NCCS1)c1sc2cc(F)ccc2c1Cl`, for which the results for the Inhibition in the assay with Klebsiella pneumoniae, in the assay on Candida albicans and in the assay on Cryptococcus neoformans were 1.67%, 8.69% and -16.39%, respectively.
For `NC(=O)c1cc(Br)ccc1OCCOc1ccccc1` the same measures were 10.17%, 10.7% and -9.83%.
For `Cl.c1ccc(Oc2ccc(-c3cc(N4CCNCC4)[nH]n3)cc2)cc1` the same measures were -6.32%, 2.61% and -9.84%.
For `Clc1cccc(CO[C@H]2CCc3ccccc3[C@@H]2n2ccnn2)c1` the same measures were 8.29%, 10.9% and -3.55%.
As to `CC(C)(C)c1cnc(NC(=O)c2ccccc2O)s1`, the Inhibition (as a rule, the drop in the measured response relative to a control, in per cent) in the assay on Klebsiella pneumoniae turned out to be 10.5%; with Candida albicans it was 11.6%; in the assay with Cryptococcus neoformans it was 5.21%.
For `N#Cc1ccc(-c2cnc(N)c(-c3ccc(C(N)=O)cc3)n2)cc1` the same measures were 16.03%, 4.25% and -3.91%.
On to `COc1ccc(S(=O)(=O)Nc2ccc(CN3CCN(C(=O)c4cccc(C#N)c4)CC3)cc2)cc1`, for which the Inhibition was 6.9% in the assay with Klebsiella pneumoniae, 1.12% in the assay on Candida albicans and -8.14% in the assay with Cryptococcus neoformans.
For `CCCn1nnc(NC(=O)COc2ccc(C3CCCCC3)cc2)n1` the same measures were 4.73%, 21.8% and -8.36%.
For `CCC(=O)Nc1ccccc1C(=O)Nc1ccccn1` the same measures were 11.13%, 3.37% and -4.64%.
For `Cc1ccc2nc(C)c(-c3ccn(Cc4ccccc4)n3)n2c1` the same measures were 14.88%, 3.75% and -8.36%.
`O=C(NCCc1ccccc1)c1cc(-c2cccnc2)cnc1NCC1CC1`: the Inhibition in the assay on Klebsiella pneumoniae is -2.11%; with Candida albicans, 6.13%; with Cryptococcus neoformans, -7.61%.
On to `Cc1ccc2nc(Cl)c(CNCc3cccs3)cc2c1`, for which the Inhibition was 1.61% in the assay with Klebsiella pneumoniae, 2.37% in the assay on Candida albicans and -15.9% with Cryptococcus neoformans.
For `CC(C)n1ncc2c(C(=O)NCC(c3cccs3)N3CCOCC3)cc(-c3ccccc3)nc21` (configuration not stated) the same measures were 8.44%, 4.59% and -15.65%.
Take `CNC(=O)C1Cc2c([nH]c3cc(Cl)ccc23)C2(CCN(CCc3ccccc3)CC2)N1` (configuration not stated): the Inhibition in the assay with Klebsiella pneumoniae is 10.39%; with Candida albicans it was 3.22%; with Cryptococcus neoformans, -13.49%.
For `CC1(C)Cc2c(c(N3CCOCC3)nc3snc(Br)c23)CO1` the same measures were 3.58%, 13.1% and -2.44%.
On to `COc1ccc(C2=NN(C3CCCCCC3)C(=O)C2(C)C)cc1OCCCCOc1ccc(-c2nn[nH]n2)cc1`, for which the Inhibition in the assay on Klebsiella pneumoniae was 0.76%; in the assay with Candida albicans, 5.32%; in the assay on Cryptococcus neoformans it was -17.73%.
For the compound `COc1ccc2nc(C)cc(OCC(=O)NCc3ccccc3)c2c1`, the results for the Inhibition in the assay on Klebsiella pneumoniae, in the assay with Candida albicans and with Cryptococcus neoformans were 19.56%, 2.81% and -4.71%, respectively.
For `COc1ccc(Cl)cc1NC(=O)CN(C)C(=O)c1cnn(-c2ccccc2)n1` the same measures were 9.17%, 6.95% and -5.87%.
`CCn1cnc2c(Nc3cc(F)cc(F)c3)nc(C#N)nc21`: the Inhibition is 8.51% in the assay on Klebsiella pneumoniae, 3.4% with Candida albicans and -1.23% in the assay on Cryptococcus neoformans.
Turning to `O=C(C(Cc1c[nH]c2ccccc12)NS(=O)(=O)c1ccc(Cl)cc1)N1CCCCC1` (configuration not stated), the figures for the Inhibition in the assay on Klebsiella pneumoniae, in the assay on Candida albicans and in the assay on Cryptococcus neoformans were 4.11%, 2.45% and -6.5%, respectively.
Consider `Clc1ccc(Cl)c(CO[C@H]2CCCC[C@@H]2n2ccnc2)c1`, for which the Inhibition with Klebsiella pneumoniae worked out at 15.52%; with Candida albicans, 2.99%; with Cryptococcus neoformans, 2.84%.
For `CCCCOC(=O)Nc1cc2nc(C3CCCCC3)[nH]c2cc1N1CCCC1` the same measures were 3.91%, 3.13% and -8.19%.
As to `Cc1ccc(-c2nc(CN(Cc3ccccn3)C(C)C)cs2)o1`, the figures for the Inhibition in the assay on Klebsiella pneumoniae, in the assay with Candida albicans and in the assay with Cryptococcus neoformans were 14.74%, 5.03% and -5.74%, respectively.
Regarding `N#Cc1nc(-c2ccccc2F)oc1NCCc1ccccc1`, the Inhibition is 12.11% in the assay with Klebsiella pneumoniae, 6.96% in the assay on Candida albicans and -3.78% with Cryptococcus neoformans.
Turning to `CC1COC2(CCN(c3nc(=O)c4cc(C(F)(F)F)cc([N+](=O)[O-])c4s3)CC2)O1` (configuration not stated), the Inhibition in the assay on Klebsiella pneumoniae was 8.31%; with Candida albicans, 2.39%; in the assay on Cryptococcus neoformans, -12.38%.
For `Cc1ccc(C(=O)Nc2ccc(S(=O)(=O)O)c3cc(S(=O)(=O)O)cc(S(=O)(=O)O)c23)cc1NC(=O)c1cccc(NC(=O)Nc2cccc(C(=O)Nc3cc(C(=O)Nc4ccc(S(=O)(=O)O)c5cc(S(=O)(=O)O)cc(S(=O)(=O)O)c45)ccc3C)c2)c1` [SURAMIN] the same measures were 17.11%, 39.2% and 2.45%.
For `CCN(CC)S(=O)(=O)c1ccc(Cl)c(C(=O)Nc2ccc3nc(C)sc3c2)c1` the same measures were 4.43%, 3.67% and -11.27%.
On to `c1ccc(Oc2ccc(-c3cc(CN4CCOCC4)[nH]n3)cc2)cc1`, for which the Inhibition in the assay on Klebsiella pneumoniae was 7.99%; in the assay with Candida albicans, 4.1%; in the assay with Cryptococcus neoformans, -6.41%.
For `COc1cccc(-c2cc3c(Nc4cccnc4)nccc3[nH]2)c1` the same measures were 4.5%, 3.5% and -6.63%.
`Nc1ncc(-c2ccc(C(F)(F)F)nc2)cc1-c1ccc(C(F)(F)F)nc1`: the Inhibition with Klebsiella pneumoniae is -7.95%; in the assay on Candida albicans it was 5.26%; with Cryptococcus neoformans, -5.78%.
`CCC(Sc1nc2ccccc2o1)C(=O)Nc1nccs1` (configuration not stated): the Inhibition is 14.47% in the assay with Klebsiella pneumoniae, 9.07% in the assay on Candida albicans and -15.51% in the assay with Cryptococcus neoformans.
For `O=C(NCc1nnc2n1CCCCC2)c1ccc(-c2ccc(F)cc2)o1` the same measures were 6.05%, 3.81% and 6.1%.
For `CC(=O)Nc1ccc(-c2noc(CC3CCCN(Cc4cccc(F)c4C)C3)n2)cc1` (configuration not stated) the same measures were 14.96%, 3.14% and -9.66%.
For `COc1cccc2c(C)nc(N=C(N)N)nc12.O=C(O)C(F)(F)F.O=C(O)C(F)(F)F` the same measures were 9.38%, 2.56% and -13.06%.
